Assay outcomes: PubChem, National Center for Advancing Translational Sciences (NCATS)
L3MBTL1 inh-1 – inhibitors of human L3MBTL1 | 230,000 compounds, 0.66% hits | AID 485360 | Q9Y468 | AlphaScreen L3MBTL1–H3K9me1 peptide binding | Potency, µM (series often up to 57.1 µM), inactives show top-dose activity, negative = inhibition, usual class: inhibitors; further: on the % scale 0 is the no-effect control and ±100 the full control effect; nearly all actives have a fitted effect of over 60% in size
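Read-out is AlphaScreen signal from streptavidin donor and nickel chelate acceptor beads (10 ug/mL final each) bridging L3MBTL1 (50 nM) and biotinylated K9-monomethylated H3(1-15) peptide (75 nM), after 30 min compound exposure at room temperature.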
APE1 inh-1 – inhibitors of human APE1 endonuclease; P27695; recombinant APE1, TAMRA/BHQ-2 abasic DNA cleavage fluorescence; Potency, µM (titrated, usually from 65.8 µM), for inactives: top-dose activity change, negative = inhibition, usual class: inhibitors; 350,000 compounds, 0.35% hits; AID 2517;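 further: plate controls were vehicle for no effect and reference inhibitor for full effect; nearly all actives have a fitted effect of over 55% in size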
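Quantitative HTS: incision of a TAMRA/BHQ-2 double-stranded substrate bearing a tetrahydrofuran abasic site by 0.75 nM APE1 raises fluorescence. Substrate 50 nM final, added after 15 min compound preincubation at room temperature; progress as third-minus-first kinetic read difference.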
BLM inh-1 – Bloom syndrome helicase (human) inhibition; Potency, µM (doses to about 56.1 µM), without a hit: top-dose activity change, negative = inhibition, most hits filed as inhibitors; 350,000 compounds, 0.2% hits; recombinant BLM DNA unwinding, fluorescence dequenching; AID 2528;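 further: plate controls were vehicle for no effect and no enzyme for full effect; nearly all actives have a fitted effect of over 35% in size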
RECQ1 inh-1 – RECQ1 (human) helicase inhibition. Potency, µM (top dose mostly 57.3 µM), for the others: top-dose activity, negative = inhibition, usual class: inhibitors. RECQ1 DNA unwinding, red fluorescence kinetic read. P46063. 240,000 compounds, 0.54% hits;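 further: plate controls were vehicle for no effect and no enzyme for full effect; nearly all actives have a fitted effect of over 30% in size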
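50 nM RECQ1T1 preincubated 15 min with compound in Tris pH 8.0 buffer with MgCl2, DTT, Tween-20 and 2.5 ug/ml poly(dI-dC); started with 200 nM TAMRA/BHQ-2 forked duplex and 2 mM ATP. Unwinding read as fluorescence (525/598 nm), two reads 2 h apart.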
APE1 dye cs – DNA dye displacement counter-screen activity. shares compounds with APE1 inh-1. DNA fluorescent dye displacement counterscreen, fluorescence. Potency, µM (top dose mostly 28.5 µM), inactives show at the highest dose activity change, negative = inhibition, hits mostly inhibitors. 480 compounds, 7% hits. AID 2564;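 further: loss of thiazole orange fluorescence as the dye is displaced from duplex DNA; 0% = ThO with dsDNA and no compound and -100% = ThO without dsDNA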
EndoIV counter – blocks E. coli endonuclease IV DNA cleavage; shares compounds with APE1 inh-1; E. coli Endo IV, fluorogenic AP-site DNA cleavage; Potency, µM (doses to about 27.1 µM), for inactives: at the top dose activity change, negative = inhibition, most hits filed as inhibitors; 560 compounds, 4% hits; AID 2565;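 further: plate controls were uninhibited enzyme wells for no effect and no enzyme buffer wells for full effect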
APE1 inh-2 – APE1 (human) endonuclease inhibition, confirmation | 750 compounds, 44% hits | shares compounds with APE1 inh-1 | Potency, µM (highest dose often 57.1 µM), inactives show at the top dose activity change, negative = inhibition, most hits filed as inhibitors | purified APE1, fluorogenic abasic-site DNA cleavage | AID 2572; further: on the % scale 0 is the no-effect control and ±100 the full control effect; nearly all actives have a fitted effect of over 30% in size
APE1 FP inh – compounds that displace a DNA probe from human APE1; shares compounds with APE1 inh-1; APE1 binding to TAMRA-labelled double-stranded DNA, fluorescence polarization displacement; Potency, µM (highest dose often 28.5 µM), for the others: at the highest dose activity, negative = inhibition, usual class: inhibitors; 480 compounds, 7% hits; AID 2573; further: on the % scale 0 is the no-effect control and ±100 the full control effect
BLM inh-2 – confirmation of inhibitors of human Bloom syndrome helicase BLM; shares compounds with BLM inh-1; BLM DNA unwinding, fluorescence quenching, biochemical; Potency, µM, for the others: max response, negative = inhibition, hits mostly inhibitors; 220 compounds, 40% hits;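 further: strand separation dequenches TAMRA so unwinding raises red fluorescence; series mostly up to about 69 µM; on the % scale 0 is the no-effect control and ±100 the full control effect; nearly all actives have a fitted effect of over 45% in size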
RECQ1 conf – confirmation of human RECQ1 helicase inhibitors; shares compounds with RECQ1 inh-1; RECQ1 helicase DNA unwinding, fluorescence; Potency, µM (top dose mostly 229 µM), inactives show at the top dose activity change, negative = inhibition, hits mostly inhibitors; 610 compounds, 28% hits; AID 2708; further: on the % scale 0 is the no-effect control and ±100 the full control effect; nearly all actives have a fitted effect of over 45% in size
ADP FP counter – counter-screen for RECQ1 inhibitors: ADP displacement; 530 compounds, 27% hits; AID 2711; shares compounds with RECQ1 inh-1; Potency, µM (top dose mostly 228 µM), for the others: top-dose activity change, negative = inhibition, hits mostly inhibitors; ADP fluorescence polarization displacement counterscreen; further: on the % scale 0 is the no-effect control and ±100 the full control effect; nearly all actives have a fitted effect of over 45% in size
RECQ1 inh-2 – blocks human RECQ1 DNA unwinding | shares compounds with RECQ1 inh-1 | recombinant RECQ1 DNA unwinding, red fluorescence | Potency, µM (highest dose often 119 µM), for the others: at the highest dose activity, negative = inhibition, hits mostly inhibitors | 1,100 compounds, 15% hits; further: on the % scale 0 is the no-effect control and ±100 the full control effect; nearly all actives have a fitted effect of over 50% in size
L3MBTL1 inh-2 – L3MBTL1 binding inhibition validated; 500 compounds, 91% hits; Potency, µM, hits mostly inhibitors; L3MBTL1 methyl-lysine binding inhibition, biochemical qHTS; shares compounds with L3MBTL1 inh-1; AID 540279; further: nearly all actives have a fitted effect of over 70% in size
L3MBTL1 ctr – AlphaScreen signal inhibition, L3MBTL1 hit counter-screen. shares compounds with L3MBTL1 inh-1. 500 tested, under 10 active. AlphaScreen counterscreen, signal inhibition. AID 602224. Potency, µM (series often up to 57.1 µM), without a hit: top-dose activity change, negative = inhibition, actives largely listed as inhibitors; further: 0% is about no effect
* hit, by the source's call; i = inactive; u = inconclusive; x = no result shown; [ ] = remark or other dose. Only some compounds are listed: those with a hit (about 0.78% of all), similar ones and a draw of the others. The call rests on the fitted dose curve; in most records, active means well fitted curve in the direction sought with a large enough effect; inconclusive means small, poorly fitted or top-dose-only effect, or another doubt; inactive means no such curve, though single readings can be large; an effect the other way counts as inactive or inconclusive. Potency means the concentration at half of the fitted maximal effect.

SMILES	L3MBTL1 inh-1	APE1 inh-1	BLM inh-1	RECQ1 inh-1	APE1 dye cs	EndoIV counter	APE1 inh-2	APE1 FP inh	RECQ1 inh-2	L3MBTL1 inh-2	L3MBTL1 ctr	others
O=C(N[C@H]1C/C=C\C[C@@H](CC(=O)N(CCO)Cc2ccccc2)C(=O)N2CCC[C@H]2COC1=O)OCC1c2ccccc2-c2ccccc21	3.1%	-9.8%	x	x	x	x	x	x	x	x	x
Cc1cccc(NC(=O)CN2C(=O)N/C(=C/c3ccc(C)s3)C2=O)c1	12.3%	-5.2%	-1.4%	-3.5%	x	x	x	x	x	x	x
Nc1ccc(Nc2ccccc2)c(S(=O)(=O)O)c1	15.8µM*	14.1µM*	0.2%	u	u	15.1%	u	u	u	2.67*	u
C[C@H](N)CCP(=O)(O)O	x	3.4%	x	i	x	x	x	x	x	x	x
NNC(=O)c1cc(O)c(O)c(O)c1	0.562µM*	0.891µM*	u	3.16µM*	2.7%	163.7%	3.98µM*	5.4%	x	x	x	RECQ1 conf=8.1%[114 µM];ADP FP counter=-10.6%[91.9 µM]
Cc1ccc(NC(=O)CCCn2c(=O)c3cccn3c3cccnc32)c(Cl)c1	x	x	-4.6%	x	x	x	x	x	x	x	x
O=C(NN1C(=O)/C(=C/C=C/c2ccco2)SC1=S)c1ccncc1	x	4.47µM*	2.5%	3.55µM*	1.5%	86.1%	4.47µM*	u	x	x	x	RECQ1 conf=22.4µM*;ADP FP counter=12.6µM*
Cn1c(=O)cc2c3c(c(N4CCCCC4)ccc31)C(=O)c1ccccc1-2	u	-6.1%	-2.7%	-17.1%	x	x	x	x	x	x	x
C=C(C)C(=O)Nc1cccc(C2=NOC3(C2)C[C@@H](C(N)=O)N(C(=O)c2ccc(OC)cc2)C3)c1 (some centres not stated)	x	u	-6.9%	7.94µM*	x	x	u	x	x	x	x	RECQ1 conf=25.1µM*;ADP FP counter=35.5µM*
O=C(O)CC(SCC(=O)Nc1ccc(S(=O)(=O)N2CCCC2)cc1)C(=O)O (configuration not stated)	7.5%	-6.7%	1.2%	i	x	x	x	x	x	x	x	RECQ1 conf=1.9%;ADP FP counter=-8.9%
O=C(Nc1ccc2nc(-c3ccco3)c(-c3ccco3)nc2c1)NC1CC1	3.98µM*	7.08µM*	6.31µM*	10µM*	u	0.4%	7.94µM*	u	x	2.38*	-17.7%
CC(=O)Oc1cc2cccc(OC(C)=O)c(=O)c2c(OC(C)=O)c1OC(C)=O	0.355µM*	0.447µM*	u	3.16µM*	1.1%	47.5%	6.31µM*	-0.9%	x	1.5*	-11.4%
